In PubChem BioAssay (EPA / NIEHS):
Calls of active or inactive are those of the source. How the source made its calls: active means hit-call score of the fitted dose curve at least 0.9, where 1 is the maximum; inactive means score below 0.9.

Columns and labels:
Details in all cases: mRNA level, 48 h; actives raise or lower the signal
CYP4A11 (gene 1579) = assay: LTEA_HepaRG_CYP4A11: Life Technologies and Expression Analysis (LTEA) Assay for CYP4A11 using HepaRG (AID 2283486)
How it was run: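 Differentiated HepaRG cells, serum-free induction medium, exposed 48 h in duplicate to 8-point half-log series from 100 uM in 0.5% DMSO. CYP4A11 mRNA measured by qRT-PCR, normalized to ACTB, GAPDH, POLR2A; bidirectional fit versus DMSO.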

[1] = read-out: DNA damage-inducible transcript 3 (DDIT3), DDIT3 (gene 1649); assay: LTEA_HepaRG_DDIT3: Life Technologies and Expression Analysis (LTEA) Assay for DNA damage-inducible transcript 3 (DDIT3) using HepaRG (AID 2283488)
How it was run: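 qRT-PCR readout (Fluidigm TaqMan), housekeeping-normalized to ACTB, GAPDH, POLR2A. HepaRG cells, 48 h exposure, 8-point half-log series from 100 uM in 0.5% DMSO, duplicates. Gain or loss of signal fitted against DMSO baseline.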

[2] = read-out: Early growth response protein 1 (EGR1) transcription factor, EGR1 (gene 1958); assay: LTEA_HepaRG_EGR1: Life Technologies and Expression Analysis (LTEA) Assay for Early growth response protein 1 (EGR1) transcription factor using HepaRG (AID 2283490)
How it was run: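 HepaRG, 48 h exposure, 8-pt half-log series from 100 uM, 0.5% DMSO vehicle; EGR1 transcript by TaqMan qRT-PCR (Fluidigm array), housekeeping-normalized; bidirectional fit relative to DMSO baseline.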

[3] = read-out: Ezrin (EZR), EZR (gene 7430); assay: LTEA_HepaRG_EZR: Life Technologies and Expression Analysis (LTEA) Assay for Ezrin (EZR) using HepaRG (AID 2283491)
How it was run: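 Differentiated human HepaRG cells, 48 h after plating, were exposed in serum-free induction medium for 48 hours to eight half-log concentrations up to 100 uM in 0.5% DMSO. EZR mRNA was measured by TaqMan qRT-PCR, normalized to ACTB, GAPDH and POLR2A, and fitted bidirectionally against DMSO.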

[4] = read-out: Cytochrome P450 3A7 (Homo sapiens) (UniProt P24462); assay: LTEA_HepaRG_CYP3A7: Life Technologies and Expression Analysis (LTEA) Assay for CYP3A7 using HepaRG (AID 2283492)
How it was run: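 HepaRG cells plated 48 h, then dosed in serum-free induction medium for 48 h at 8 concentrations (top 100 uM, half-log steps, 0.5% DMSO). CYP3A7 mRNA by qRT-PCR, normalised to ACTB/GAPDH/POLR2A; bidirectional fit versus DMSO.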

CYP3A5 (gene 1577) = assay: LTEA_HepaRG_CYP3A5: Life Technologies and Expression Analysis (LTEA) Assay for CYP3A5 using HepaRG (AID 2283493)
How it was run: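 qRT-PCR read-out: CYP3A5 transcript in HepaRG lysates, housekeeping-normalized (ACTB/GAPDH/POLR2A), fitted bidirectionally against 0.5% DMSO baseline. Exposure 48 h, eight half-log concentrations up to 100 uM, duplicates.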

[5] = read-out: Cytochrome P450 4A22 (Homo sapiens) (UniProt Q5TCH4); assay: LTEA_HepaRG_CYP4A22: Life Technologies and Expression Analysis (LTEA) Assay for Cytochrome P450 4A22 (CYP4A22) using HepaRG (AID 2283495)
How it was run: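 qRT-PCR of CYP4A22 mRNA (Fluidigm TaqMan, normalized to three housekeeping genes) after 48 h chemical exposure of HepaRG cells; 8-point half-log series, top 100 uM, 0.5% DMSO vehicle. Bidirectional curve fitting vs DMSO baseline.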

[6] = read-out: Cytochrome P450 3A4 (Homo sapiens) (UniProt P08684); assay: LTEA_HepaRG_CYP3A4: Life Technologies and Expression Analysis (LTEA) Assay for CYP3A4 using HepaRG (AID 2283487)
How it was run: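 Differentiated HepaRG cells in serum-free induction medium exposed in duplicate for 48 h to 8 half-log concentrations up to 100 uM in 0.5% DMSO. CYP3A4 mRNA measured by qRT-PCR normalized to ACTB, GAPDH and POLR2A; bidirectional fit versus DMSO.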

[7] = read-out: Pro-epidermal growth factor (Homo sapiens) (UniProt P01133); assay: LTEA_HepaRG_EGF: Life Technologies and Expression Analysis (LTEA) Assay for Epidermal growth factor (EGF) using HepaRG (AID 2283489)
How it was run: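 Differentiated human HepaRG cells, plated 48 h then switched to serum-free induction medium, were exposed for 48 h to test chemicals (8-point half-log series, top 100 uM, 0.5% DMSO). EGF mRNA was quantified by qRT-PCR, normalized to ACTB, GAPDH, POLR2A.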

[8] = read-out: Fatty Acid-Binding Protein 1 (FABP1), FABP1 (gene 2168); assay: LTEA_HepaRG_FABP1: Life Technologies and Expression Analysis (LTEA) Assay for Fatty Acid-Binding Protein 1 (FABP1) using HepaRG (AID 2283494)
How it was run: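 qRT-PCR readout of FABP1 transcript (normalized to three housekeeping genes) after 48 h chemical exposure of HepaRG cells; eight concentrations, half-log steps, max 100 uM, 0.5% DMSO vehicle; gain or loss fitted relative to DMSO baseline.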

Measured: AC50

Cytochrome P450 3A7 (Homo sapiens), sequence (P24462 whole entry, looked up): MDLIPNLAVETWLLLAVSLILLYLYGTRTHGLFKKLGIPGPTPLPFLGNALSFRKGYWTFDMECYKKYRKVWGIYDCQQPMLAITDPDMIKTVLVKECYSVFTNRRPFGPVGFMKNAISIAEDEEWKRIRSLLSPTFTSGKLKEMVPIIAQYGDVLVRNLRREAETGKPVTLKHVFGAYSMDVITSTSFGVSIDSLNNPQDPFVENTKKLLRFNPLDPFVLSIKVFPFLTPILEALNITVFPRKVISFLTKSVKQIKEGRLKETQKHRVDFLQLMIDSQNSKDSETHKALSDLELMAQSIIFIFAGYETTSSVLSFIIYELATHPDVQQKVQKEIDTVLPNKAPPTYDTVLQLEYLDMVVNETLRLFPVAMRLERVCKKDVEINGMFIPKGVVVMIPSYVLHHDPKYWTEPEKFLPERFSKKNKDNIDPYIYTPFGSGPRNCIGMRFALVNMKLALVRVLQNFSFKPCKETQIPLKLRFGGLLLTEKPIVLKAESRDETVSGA
Cytochrome P450 3A4 (Homo sapiens), sequence (P08684 whole entry, looked up): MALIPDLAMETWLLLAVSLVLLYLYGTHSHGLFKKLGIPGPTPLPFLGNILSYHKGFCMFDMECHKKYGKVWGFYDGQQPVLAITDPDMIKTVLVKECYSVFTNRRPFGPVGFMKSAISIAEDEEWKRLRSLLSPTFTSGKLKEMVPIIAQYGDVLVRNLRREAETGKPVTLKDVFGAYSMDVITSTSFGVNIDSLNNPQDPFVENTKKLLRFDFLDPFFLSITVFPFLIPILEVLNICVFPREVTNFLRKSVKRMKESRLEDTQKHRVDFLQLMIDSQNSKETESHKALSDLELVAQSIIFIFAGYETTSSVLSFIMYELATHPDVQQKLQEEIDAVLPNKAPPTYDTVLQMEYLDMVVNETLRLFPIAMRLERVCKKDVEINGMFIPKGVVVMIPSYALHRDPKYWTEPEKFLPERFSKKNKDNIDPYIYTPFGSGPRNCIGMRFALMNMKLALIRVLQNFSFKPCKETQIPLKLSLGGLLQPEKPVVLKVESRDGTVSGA

O=C(Nc1ccccc1-c1ccc(Cl)cc1)c1cccnc1Cl
not listed: [6] | [7] | [8]
inactive: all other assays above

CCC(C)n1c(=O)[nH]c(C)c(Br)c1=O (stereo not given)
active: CYP4A11 (gene 1579) 13.5 µM | CYP3A5 (gene 1577) 20.4 µM | [8] 24.6 µM | [5] 7.06 µM
not listed: [1]
inactive: all other assays above

COCC(=O)N(c1c(C)cccc1C)C(C)C(=O)OC (stereo not given)
active: [8] 31.7 µM
not listed: CYP4A11 (gene 1579) | [6] | [7]
inactive: all other assays above

CO/N=C(/C1=NOCCO1)c1ccccc1Oc1ncnc(Oc2ccccc2Cl)c1F
active: [2] 12.7 µM | [3] 0.973 µM | [4] 12.4 µM | CYP3A5 (gene 1577) 23.3 µM | [5] 20.5 µM

CCOP(=O)(OCC)Oc1nc(Cl)c(Cl)cc1Cl
inactive: [7] | [3] | CYP3A5 (gene 1577)
active: [2] 83.4 µM | [4] 92.1 µM | [8] 82.6 µM | [5] 90.1 µM

Clc1cccc(C(Cl)(Cl)Cl)n1
inactive: [7] | [2] | [3] | [4] | CYP3A5 (gene 1577) | [5]

CCOc1nc(F)cc2nc(S(=O)(=O)Nc3c(Cl)cccc3Cl)nn12
inactive: [2] | [3] | CYP3A5 (gene 1577) | [5]
active: [6] 1.85 µM | [4] 9.92 µM

N#CN=C1SCCN1Cc1ccc(Cl)nc1
inactive: [1] | [2] | [3] | [4] | CYP3A5 (gene 1577) | [5]

Clc1nc(Cl)nc(Nc2ccccc2Cl)n1
inactive: [1] | [2] | [3] | [4] | CYP3A5 (gene 1577) | [5]

COP(=O)(OC)O/C(C)=C/C(=O)N(C)C
inactive: [2] | [3] | [4] | CYP3A5 (gene 1577) | [8] | [5]

COC(=O)NC(=S)Nc1ccccc1NC(=S)NC(=O)OC
active: [4] 4.46 µM
not listed: CYP4A11 (gene 1579) | [6]
inactive: all other assays above

COC(=O)N(C(=O)N1CO[C@@]2(C(=O)OC)Cc3cc(Cl)ccc3C2=N1)c1ccc(OC(F)(F)F)cc1
active: [6] 9.42 µM | [4] 73.1 µM | [8] 40 µM | [5] 28.9 µM
inactive: [2] | [3] | CYP3A5 (gene 1577)

Cc1cnc(C2=NC(C)(C(C)C)C(=O)N2)c(C(=O)O)c1 (stereo not given)
inactive: [2] | [3] | [4] | CYP3A5 (gene 1577) | [5]

COc1cc(OC)nc(NC(=O)NS(=O)(=O)c2ncccc2OCC(F)(F)F)n1
inactive: [7] | [2] | [4] | CYP3A5 (gene 1577)
active: [6] 13.3 µM | [3] 0.239 µM | [5] 0.628 µM

C=CCOC(=O)C(C)(C)OC(=O)c1cc(-n2c(=O)cc(C(F)(F)F)n(C)c2=O)ccc1Cl
active: [6] 16.6 µM | [4] 11 µM
inactive: [7] | [2] | [3] | CYP3A5 (gene 1577) | [5]

CN=C=S
inactive: [7] | [2] | [3] | [4] | CYP3A5 (gene 1577) | [5]

Cc1ccc(N=CN(C)C=Nc2ccc(C)cc2C)c(C)c1
not listed: CYP4A11 (gene 1579) | [1] | [8]
inactive: all other assays above

CC(C)N1C(=O)N(c2ccccc2)CSC1=NC(C)(C)C
inactive: [7] | [2] | [4] | CYP3A5 (gene 1577)
active: [1] 73.8 µM | [3] 50 µM | [8] 44.8 µM | [5] 63.6 µM

Cc1cc(C)nc(Nc2ccccc2)n1
not listed: CYP4A11 (gene 1579) | [1] | [8]
inactive: all other assays above

CC1(C)C(C=C(Cl)Cl)C1C(=O)OC(C#N)c1cccc(Oc2ccccc2)c1 (stereo not given)
inactive: [2] | [3] | [4] | CYP3A5 (gene 1577) | [5]

CC(C)C1(C)N=C(c2ncccc2C(=O)O)NC1=O (stereo not given)
not listed: CYP4A11 (gene 1579) | [6] | [7]
inactive: all other assays above

O=C(O)c1c(Cl)ccc2cc(Cl)cnc12
inactive: [2] | [3] | [4] | CYP3A5 (gene 1577) | [8] | [5]

CCOc1cc(C(C)(C)C)ccc1C1COC(c2c(F)cccc2F)=N1 (stereo not given)
active: [1] 52.1 µM | [8] 6.69 µM | [5] 33 µM
not listed: CYP4A11 (gene 1579) | [6]
inactive: all other assays above

C=C(C)CN(CC)c1c([N+](=O)[O-])cc(C(F)(F)F)cc1[N+](=O)[O-]
inactive: [7] | [2] | [3] | [4] | CYP3A5 (gene 1577) | [5]

Nc1c(Cl)c(F)nc(OCC(=O)O)c1Cl
not listed: CYP4A11 (gene 1579) | [6] | [8]
inactive: all other assays above

O=C1C2CC=CCC2C(=O)N1SC(Cl)(Cl)Cl (stereo not given)
not listed: CYP4A11 (gene 1579) | [6]
inactive: all other assays above

CC(C)Oc1cccc(NC(=O)c2ccccc2C(F)(F)F)c1
not listed: CYP4A11 (gene 1579) | [6] | [7]
inactive: all other assays above

CC(C)N1C(=O)c2ccccc2NS1(=O)=O
inactive: [2] | [3] | [4] | CYP3A5 (gene 1577) | [8] | [5]

CCSC(=O)N1CCCCCC1
inactive: [1] | [2] | [3] | [4] | CYP3A5 (gene 1577) | [5]

CCOC(=O)C(C)OC(=O)c1cc(Oc2ccc(C(F)(F)F)cc2Cl)ccc1[N+](=O)[O-] (stereo not given)
inactive: [3]
active: [2] 18.7 µM | [4] 5.9 µM | CYP3A5 (gene 1577) 27.5 µM | [5] 0.414 µM

CS(=O)(=O)c1cc(C(F)(F)F)ccc1C(=O)c1cnoc1C1CC1
active: [6] 35 µM
not listed: CYP4A11 (gene 1579) | [1] | [7]
inactive: all other assays above

N#Cc1c[nH]cc1-c1cccc2c1OC(F)(F)O2
inactive: [3] | [4] | CYP3A5 (gene 1577)
active: [6] 9.76 µM | [2] 50 µM | [8] 50 µM | [5] 84.8 µM

OC(c1ccc(Cl)cc1)(c1ccc(Cl)cc1)C(Cl)(Cl)Cl
active: [1] 77.2 µM | [4] 83.5 µM | CYP3A5 (gene 1577) 50 µM | [8] 63.2 µM
inactive: [2] | [3] | [5]

COCC(C)N(C(=O)CCl)c1c(C)csc1C (stereo not given)
inactive: [1] | [2] | [3] | [4] | CYP3A5 (gene 1577)

CCCCC(C#N)(Cn1cncn1)c1ccc(Cl)cc1 (stereo not given)
active: [4] 3.89 µM | [5] 51.8 µM
inactive: [7] | [2] | [3] | CYP3A5 (gene 1577)

COP(=S)(OC)Oc1ccc([N+](=O)[O-])c(C)c1
inactive: [7] | [2] | [3] | [4] | CYP3A5 (gene 1577) | [5]

Nc1cnn(-c2ccccc2)c(=O)c1Cl
not listed: CYP4A11 (gene 1579) | [6] | [8]
inactive: all other assays above

CC(C)NC(=O)N1CC(=O)N(c2cc(Cl)cc(Cl)c2)C1=O
active: [7] 12.8 µM | [5] 8.83 µM
inactive: [1] | [2] | [3] | [4] | CYP3A5 (gene 1577)
